According to PubChem BioAssay (EPA / NIEHS):
Inconclusive results are not listed. Calls of active or inactive are those of the source. How the source made its calls, unless noted: active means hit-call score of the fitted dose curve at least 0.9, where 1 is the maximum; inactive means score below 0.9.

Key:
[1] = ATG_TAL_CIS: Attagene CIS-FACTORIAL HepG2 Assay for human TAL Basal Promoter (AID 2282966); conditions: HepG2 Attagene cis-factorial TAL promoter reporter; actives raise or lower the signal;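 further: background control endpoint measuring basal TAL promoter reporter mRNA not a specific factor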
Method in brief: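 Transiently transfected HepG2 (cis-regulated reporter units), 24 h treatment, mRNA read by fluorescent CE after RT-PCR; bidirectional fit, DMSO baseline.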

[2] = ATG_TGFb_CIS: Attagene CIS-FACTORIAL HepG2 Assay for human Transforming Growth Factor (TGF) (AID 2282967); conditions: HepG2 Attagene CIS TGFb reporter, mRNA transcription; actives raise or lower the signal
Method in brief: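 HepG2 cells transiently transfected with cis-promoter-driven multiple reporter units measure endogenous TF activity; reporter mRNA quantified at 24 h by RT-PCR, FAM labeling, HpaI digestion and capillary electrophoresis. Bidirectional fit vs DMSO.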

[3] = ATG_VDRE_CIS: Attagene CIS-FACTORIAL HepG2 Assay for human Vitamin D Receptor Element (VDRE) (AID 2282968); conditions: HepG2 VDRE cis-reporter transcription, actives raise or lower the signal
Method in brief: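 Readout is VDRE-driven reporter mRNA reflecting endogenous factor activity in human HepG2 cells, sampled 24 h post-dose. Quantification used labelled RT-PCR products separated by capillary electrophoresis; bidirectional analysis relative to DMSO.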

[4] = target: Nuclear receptor subfamily 1 group I member 3 (Homo sapiens) (UniProt Q14994); assay: ATG_CAR_TRANS: Attagene TRANS-FACTORIAL HepG2 Assay for human Constitutive Androstane Receptor (CAR) (AID 2282969; active means hit-call score of the fitted dose curve at least 0.9, where 1 is the maximum;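 further: activators raise reporter mRNA above DMSO so AC50 marks induction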); conditions: HepG2 Attagene TRANS-FACTORIAL CAR reporter
Chain of Nuclear receptor subfamily 1 group I member 3 (Homo sapiens) (Q14994 whole entry, looked up, the tested form may be a part): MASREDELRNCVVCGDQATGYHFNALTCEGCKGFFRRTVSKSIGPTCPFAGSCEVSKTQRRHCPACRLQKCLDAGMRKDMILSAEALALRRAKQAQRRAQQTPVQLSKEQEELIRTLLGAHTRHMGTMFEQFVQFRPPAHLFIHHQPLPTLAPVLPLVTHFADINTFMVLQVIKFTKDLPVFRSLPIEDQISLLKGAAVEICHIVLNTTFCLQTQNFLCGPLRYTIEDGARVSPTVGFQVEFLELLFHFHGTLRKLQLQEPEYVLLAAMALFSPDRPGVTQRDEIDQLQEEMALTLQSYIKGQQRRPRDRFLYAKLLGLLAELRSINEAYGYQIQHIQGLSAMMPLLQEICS
Method in brief: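 Signal is reporter mRNA induction relative to DMSO, measured 24 h after dosing by RT-PCR with fluorescent primer extension and capillary electrophoresis. Human HepG2 liver cells carried transiently transfected chimeric NR-Gal4/GAL4-UAS reporter constructs.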

[5] = target: X-box-binding protein 1 (Homo sapiens) (UniProt P17861); assay: ATG_Xbp1_CIS: Attagene CIS-FACTORIAL HepG2 Assay for human X-box Binding Protein 1 (XBP1) (AID 2282972); conditions: HepG2 XBP1 cis-element reporter, Attagene multiplex; actives raise or lower the signal
Chain of X-box-binding protein 1 (Homo sapiens) (P17861 whole entry, looked up): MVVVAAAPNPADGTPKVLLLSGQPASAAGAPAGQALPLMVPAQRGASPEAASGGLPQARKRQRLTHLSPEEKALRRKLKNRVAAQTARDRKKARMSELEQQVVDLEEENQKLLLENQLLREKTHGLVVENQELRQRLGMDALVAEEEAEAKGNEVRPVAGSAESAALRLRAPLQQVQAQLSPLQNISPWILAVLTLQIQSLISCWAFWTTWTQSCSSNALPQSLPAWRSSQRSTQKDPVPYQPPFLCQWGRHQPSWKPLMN
Method in brief: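 Multiplexed cis-reporter readout in transfected HepG2 liver cells. Exposure lasted 24 hours. Activity in either direction was fitted against DMSO as negative control and baseline.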

[6] = ATG_M_19_TRANS: Attagene TRANS-FACTORIAL HepG2 Assay for M19 Transcription Factor (Internal Marker) (AID 2282974; active means hit-call score of the fitted dose curve at least 0.9, where 1 is the maximum); conditions: HepG2 Attagene TRANS-FACTORIAL M19 internal marker reporter
Method in brief: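 Measured here: internal-marker reporter transcript from HepG2 cells transfected with MRTUs, harvested at 24 h. cDNA PCR products were 6-FAM labelled by primer extension, cut with HpaI for 2 h at 37 C, and resolved by CE.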

[7] = target: Estrogen-related receptor gamma (Homo sapiens) (UniProt P62508); assay: ATG_ERRg_TRANS: Attagene TRANS-FACTORIAL HepG2 Assay for human Estrogen-Related Receptor gamma (ERRg) (AID 2282977; active means hit-call score of the fitted dose curve at least 0.9, where 1 is the maximum;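 further: hits increase reporter signal over DMSO so potencies reflect activators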); conditions: HepG2 Attagene TRANS reporter, ERRg transactivation
Chain of Estrogen-related receptor gamma (Homo sapiens) (P62508 whole entry, looked up, the tested form may be a part): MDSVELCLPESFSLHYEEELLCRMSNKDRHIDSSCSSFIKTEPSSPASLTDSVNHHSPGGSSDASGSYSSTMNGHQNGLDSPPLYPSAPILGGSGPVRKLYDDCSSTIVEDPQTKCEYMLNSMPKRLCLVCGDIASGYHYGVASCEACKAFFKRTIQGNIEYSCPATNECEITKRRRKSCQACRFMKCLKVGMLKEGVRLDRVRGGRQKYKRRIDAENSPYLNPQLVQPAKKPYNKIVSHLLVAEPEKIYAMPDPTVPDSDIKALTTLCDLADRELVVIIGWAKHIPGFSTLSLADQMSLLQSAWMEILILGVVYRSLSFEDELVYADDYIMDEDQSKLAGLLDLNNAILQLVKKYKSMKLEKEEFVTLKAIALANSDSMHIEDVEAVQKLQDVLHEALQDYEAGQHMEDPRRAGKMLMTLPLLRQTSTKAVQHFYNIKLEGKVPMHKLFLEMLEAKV
Method in brief: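 Induction of reporter transcripts through a chimeric NR-Gal4 protein is quantified in transfected human HepG2 liver cells after 24 h chemical exposure, using RT-PCR with capillary electrophoresis detection and DMSO as baseline.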

[8] = ATG_GAL4_TRANS: Attagene TRANS-FACTORIAL HepG2 Assay for GAL4 (Internal Marker) (AID 2282976; active means hit-call score of the fitted dose curve at least 0.9, where 1 is the maximum); conditions: HepG2 Attagene TRANS GAL4 internal marker reporter
Method in brief: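 HepG2 cells transiently transfected with multiplexed GAL4-UAS reporter constructs were dosed for 24 h. Reporter mRNA was measured by RT-PCR, 6-FAM primer extension, HpaI digestion and capillary electrophoresis, and gain of signal was fitted relative to DMSO.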

[9] = target: Estrogen receptor (Homo sapiens) (UniProt P03372); assay: ATG_ERa_TRANS: Attagene TRANS-FACTORIAL HepG2 Assay for human Estrogen Receptor alpha (ERa) (AID 2282970; active means hit-call score of the fitted dose curve at least 0.9, where 1 is the maximum); conditions: HepG2 Attagene TRANS ERa GAL4 reporter, mRNA
Chain of Estrogen receptor (Homo sapiens) (P03372 whole entry, looked up, the tested form may be a part): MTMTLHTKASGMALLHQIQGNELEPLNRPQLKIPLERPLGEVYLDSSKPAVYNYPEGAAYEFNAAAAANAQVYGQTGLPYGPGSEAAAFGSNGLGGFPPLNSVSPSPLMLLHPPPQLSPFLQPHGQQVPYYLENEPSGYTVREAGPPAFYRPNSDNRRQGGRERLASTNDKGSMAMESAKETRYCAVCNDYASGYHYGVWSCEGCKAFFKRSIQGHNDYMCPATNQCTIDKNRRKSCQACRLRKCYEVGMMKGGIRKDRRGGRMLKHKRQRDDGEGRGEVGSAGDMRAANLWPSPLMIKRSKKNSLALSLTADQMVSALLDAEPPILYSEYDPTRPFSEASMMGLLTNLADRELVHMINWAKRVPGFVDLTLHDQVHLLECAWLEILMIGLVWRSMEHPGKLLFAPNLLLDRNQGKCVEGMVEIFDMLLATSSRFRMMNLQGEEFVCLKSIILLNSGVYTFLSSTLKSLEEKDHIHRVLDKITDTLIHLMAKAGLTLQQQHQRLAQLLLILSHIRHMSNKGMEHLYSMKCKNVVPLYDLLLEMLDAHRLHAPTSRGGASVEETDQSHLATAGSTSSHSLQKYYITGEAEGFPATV
Method in brief: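 One of 30 multiplexed endpoints from a HepG2 TRANS system, this one reports ERa-Gal4-driven reporter mRNA. Transcripts were quantified 24 hours post-dosing by fluorescent RT-PCR and capillary electrophoresis, with activity scored as induction over DMSO.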

[10] = target: Steroid hormone receptor ERR1 (Homo sapiens) (UniProt P11474); assay: ATG_ERRa_TRANS: Attagene TRANS-FACTORIAL HepG2 Assay for human Estrogen-Related Receptor alpha (ERRa) (AID 2282971; active means hit-call score of the fitted dose curve at least 0.9, where 1 is the maximum); conditions: HepG2 Attagene TRANS reporter, ERRa transactivation
Chain of Steroid hormone receptor ERR1 (Homo sapiens) (P11474 whole entry, looked up, the tested form may be a part): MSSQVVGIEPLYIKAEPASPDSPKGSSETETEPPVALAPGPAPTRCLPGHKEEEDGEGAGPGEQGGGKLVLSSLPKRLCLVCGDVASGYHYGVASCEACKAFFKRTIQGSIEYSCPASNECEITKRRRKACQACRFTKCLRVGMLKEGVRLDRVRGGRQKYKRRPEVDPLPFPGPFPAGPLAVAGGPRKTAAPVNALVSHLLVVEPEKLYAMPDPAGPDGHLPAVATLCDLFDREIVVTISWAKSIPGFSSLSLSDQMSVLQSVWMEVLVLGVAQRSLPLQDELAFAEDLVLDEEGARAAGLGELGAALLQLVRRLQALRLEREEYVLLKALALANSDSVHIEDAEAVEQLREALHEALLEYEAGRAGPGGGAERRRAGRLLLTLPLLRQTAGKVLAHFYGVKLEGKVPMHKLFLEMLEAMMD
Method in brief: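 HepG2 cells transiently transfected with multiplexed GAL4-UAS reporter units reading chimeric ERRa-Gal4 activity; 24 h compound exposure. Reporter mRNA measured by RT-PCR, 6-FAM labelling, HpaI digest and capillary electrophoresis; gain of signal fitted versus DMSO baseline.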

Measured: AC50

CCCC(C)C=O (configuration not stated)
inactive: [1] | [2] | [3] | [4] | [5] | [6] | [7]

CCCCC(CC)COC(=O)/C=C\C(=O)OCC(CC)CCCC (configuration not stated)
inactive: [1] | [2] | [3] | [4] | [5] | [6] | [8] | [7]

c1ccc(CCCc2ccccn2)cc1
inactive: [1] | [9] | [10] | [5] | [7]
active: [2] 148 µM | [3] 42.9 µM

CCCCCCCCCCCCCCCC(=O)O
inactive: [1] | [2] | [3] | [4] | [5] | [8]

CCOC(=O)c1ccccc1OC
inactive: [1] | [2] | [3] | [4] | [5] | [7]

CC(=O)/C=C/C1=C(C)CCCC1(C)C
inactive: [1] | [2] | [9] | [5]
active: [3] 3.58 µM

C=C(C)[C@@H]1CCC2=CC(=O)C[C@@H](C)[C@]2(C)C1
active: [2] 152 µM
inactive: [1] | [3] | [9] | [5] | [6]

CCCCCCCCCC=O
inactive: [1] | [2] | [3] | [9] | [5]

CC(c1cc2ccccc2s1)N(O)C(N)=O (configuration not stated)
inactive: [1] | [2] | [3] | [9] | [5] | [6]

OCCOCCOCCOCCO
inactive: [1] | [2] | [3] | [9] | [5]

C=C(C)C(=O)O[C@H]1C[C@@H]2CC[C@@]1(C)C2(C)C
active: [2] 143 µM | [9] 38 µM
inactive: [1] | [3] | [5] | [6]

O=CCCc1ccccc1
inactive: [1] | [2] | [3] | [10] | [5] | [6]

N#Cc1ccccc1
inactive: [1] | [2] | [3] | [10] | [5] | [8] | [7]

FC1(F)C(F)(F)C(F)(F)C2(F)C(F)(C1(F)F)C(F)(F)C(F)(F)C1(F)C(F)(F)C(F)(F)C(F)(F)C(F)(F)C12F (configuration not stated)
inactive: [1] | [2] | [3] | [5]

CC(=O)O[C@]1(C(C)=O)CC[C@H]2[C@@H]3C[C@H](C)C4=CC(=O)CC[C@]4(C)[C@H]3CC[C@@]21C
active: [3] 17.1 µM
inactive: [1] | [2] | [9] | [5] | [8]

CC(C)C1CCC(O)CC1 (configuration not stated)
inactive: [1] | [2] | [3] | [5]

NCCCCCCN
inactive: [1] | [2] | [3] | [10] | [5] | [6] | [8] | [7]
